# Test results taken from PubChem BioAssay.
# The source made the active and inactive calls.
# Assays:
# [1] = test system: Plasmodium falciparum Sir2 (PF13_0152, Sir2A); assay: Plasmodium falciparum Sir2A binding compounds – biochemical, small-molecule microarray, 635 nm fluorescence, primary screen (AID 1098); conditions: fluorescence 635 nm, higher = more signal;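 also: score merges spot fluorescence intensity with its signal-to-noise ratio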
# [2] = probe aDKK1 binding to arrayed compounds – biochemical, biotinylated probe, 635/667 nm fluorescence, primary screen (AID 1099); conditions: small-molecule microarray, higher = more signal;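 also: score merges 667nm spot fluorescence with signal to noise across triplicate slides; reference of the scale not given here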
# [3] = probe aCHRDL2 binding to arrayed compounds – biochemical, biotinylated probe, 635/667 nm fluorescence, primary screen (AID 1100); conditions: small-molecule microarray, higher = more signal
# [4] = change in splice reporter luminescence, either direction, cell-based, HEK293, spliceosome inhibition project, primary screen (AID 1101); conditions: HEK293 splicing luciferase reporter, 24 h, higher = more signal, called active from +8 up or from −8 down;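 also: HEK293 cells carrying a splicing-competent luciferase reporter gene; test concentration not given here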
# [5] = molecular target: Fibroblast growth factor 10 (Homo sapiens) (UniProt O15520); assay: compounds binding fibroblast growth factor 10 – biochemical, small-molecule microarray, 635 nm fluorescence, primary screen (AID 1102); conditions: FGF10 binding, fluorescence 635 nm, higher = more signal
# Fibroblast growth factor 10 (Homo sapiens), sequence (O15520 whole entry, looked up): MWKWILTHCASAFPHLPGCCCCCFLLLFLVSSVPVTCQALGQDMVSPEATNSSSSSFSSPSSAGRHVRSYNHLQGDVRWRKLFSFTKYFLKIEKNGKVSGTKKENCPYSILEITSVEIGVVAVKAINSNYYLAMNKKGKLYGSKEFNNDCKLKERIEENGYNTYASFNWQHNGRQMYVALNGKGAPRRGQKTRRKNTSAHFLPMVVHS
# [6] = test system: glycogen synthase kinase-3 (GSK3A per assay name; protocol says GSK3B); assay: compounds binding glycogen synthase kinase-3 – biochemical, small-molecule microarray, 635 nm fluorescence, GSK3A, primary screen (AID 1103); conditions: fluorescence 635 nm, higher = more signal; also: the record names both GSK3A and GSK3B
# [7] = molecular target: Epidermal growth factor receptor (Homo sapiens) (UniProt P00533); assay: compounds binding epidermal growth factor receptor – biochemical, small-molecule microarray, 635 nm fluorescence, primary screen (AID 1104); conditions: EGFR binding, higher = more signal;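 also: score merges 667 nm emission intensity with spot signal to noise over triplicate slides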
# Epidermal growth factor receptor (Homo sapiens), sequence (P00533 whole entry, looked up): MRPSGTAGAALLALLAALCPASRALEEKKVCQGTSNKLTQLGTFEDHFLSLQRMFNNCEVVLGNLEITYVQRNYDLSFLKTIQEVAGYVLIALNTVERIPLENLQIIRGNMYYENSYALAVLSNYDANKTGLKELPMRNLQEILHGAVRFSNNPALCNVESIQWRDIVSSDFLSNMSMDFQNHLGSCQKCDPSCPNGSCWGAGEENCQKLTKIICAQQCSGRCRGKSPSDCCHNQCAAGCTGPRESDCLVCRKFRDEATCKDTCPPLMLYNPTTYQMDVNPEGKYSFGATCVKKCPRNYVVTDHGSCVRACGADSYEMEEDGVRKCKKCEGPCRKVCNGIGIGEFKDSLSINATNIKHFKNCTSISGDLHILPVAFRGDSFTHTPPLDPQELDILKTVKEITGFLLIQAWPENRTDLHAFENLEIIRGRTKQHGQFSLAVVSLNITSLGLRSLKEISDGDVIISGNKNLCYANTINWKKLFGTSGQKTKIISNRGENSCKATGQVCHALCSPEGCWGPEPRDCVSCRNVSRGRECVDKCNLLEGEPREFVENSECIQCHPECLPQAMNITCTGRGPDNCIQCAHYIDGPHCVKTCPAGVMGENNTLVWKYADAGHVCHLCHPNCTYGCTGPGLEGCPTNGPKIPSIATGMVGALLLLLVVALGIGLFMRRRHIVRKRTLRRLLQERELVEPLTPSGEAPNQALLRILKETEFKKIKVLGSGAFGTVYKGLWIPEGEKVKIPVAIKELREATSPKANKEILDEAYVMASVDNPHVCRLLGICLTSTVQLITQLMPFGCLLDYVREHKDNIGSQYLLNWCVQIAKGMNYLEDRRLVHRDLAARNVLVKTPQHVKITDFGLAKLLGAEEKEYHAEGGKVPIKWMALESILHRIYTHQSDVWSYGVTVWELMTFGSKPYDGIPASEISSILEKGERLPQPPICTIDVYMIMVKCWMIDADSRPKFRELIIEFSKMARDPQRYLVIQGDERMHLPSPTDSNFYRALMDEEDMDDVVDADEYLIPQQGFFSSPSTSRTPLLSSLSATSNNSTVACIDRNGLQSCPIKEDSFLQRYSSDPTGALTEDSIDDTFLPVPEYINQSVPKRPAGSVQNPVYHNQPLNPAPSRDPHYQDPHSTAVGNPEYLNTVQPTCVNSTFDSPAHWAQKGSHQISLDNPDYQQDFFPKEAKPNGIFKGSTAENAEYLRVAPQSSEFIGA
# [8] = molecular target: Follistatin-related protein 3 (Homo sapiens) (UniProt O95633); assay: compounds binding follistatin-related protein 3 – biochemical, small-molecule microarray, 635 nm fluorescence, primary screen (AID 1105); conditions: FSTL3 binding, higher = more signal;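 also: score merges emission near 667 nm and signal to noise per printed spot across three slides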
# Follistatin-related protein 3 (Homo sapiens), sequence (O95633 whole entry, looked up): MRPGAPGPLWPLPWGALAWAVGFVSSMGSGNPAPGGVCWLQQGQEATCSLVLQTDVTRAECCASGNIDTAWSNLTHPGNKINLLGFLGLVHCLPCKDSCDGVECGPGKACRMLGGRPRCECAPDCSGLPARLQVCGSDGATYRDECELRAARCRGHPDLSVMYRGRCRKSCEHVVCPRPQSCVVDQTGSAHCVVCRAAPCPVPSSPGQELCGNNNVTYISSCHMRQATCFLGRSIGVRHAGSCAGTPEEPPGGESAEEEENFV
# [9] = molecular target: Dickkopf-related protein 1 (Homo sapiens) (UniProt O94907); assay: small molecules binding DKK1 protein – biochemical, small-molecule microarray, 635 nm fluorescence scan, primary screen (AID 1106); conditions: higher = more signal;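 also: score merges emission near 667 nm with signal to noise over three replicate slides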
# Dickkopf-related protein 1 (Homo sapiens), sequence (O94907 whole entry, looked up): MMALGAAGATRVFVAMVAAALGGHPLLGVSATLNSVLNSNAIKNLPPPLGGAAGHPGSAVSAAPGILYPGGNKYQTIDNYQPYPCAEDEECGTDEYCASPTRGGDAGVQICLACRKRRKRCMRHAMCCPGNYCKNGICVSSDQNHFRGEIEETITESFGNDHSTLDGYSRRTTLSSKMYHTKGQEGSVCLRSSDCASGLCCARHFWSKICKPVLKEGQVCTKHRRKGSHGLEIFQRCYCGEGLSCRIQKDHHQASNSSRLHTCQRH
# [10] = test system: Inhibin beta A chain (activin A); assay: small molecules binding activin A – biochemical, small-molecule microarray, 635 nm fluorescence scan, primary screen (AID 1107); conditions: INHBA, higher = more signal;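 also: mouse activin A protein probed at 4.33 µg/mL on printed slides; score merges bound-protein fluorescence near 667 nm with spot signal-to-noise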
SMILES,composite z-score [1],composite z-score [2],composite z-score [3],z-score [4],composite z-score [5],composite z-score [6],composite z-score [7],composite z-score [8],composite z-score [9],composite z-score [10]
Cc1ccc(S[C@]2(C(=O)NCC(C)C)CC(=O)N(C(C)C)[C@@H]2c2ccc(CO)cc2I)cc1,0.115,0.669,1.28,-1.14 (inactive),-0.679,-1.03,-0.941,-0.573,-0.7,0.256
Cc1ccc(S(=O)(=O)N2[C@@H](c3ccccc3)C(C(=O)O)=C[C@H]2C(C)(C)C)cc1,1.19,1.08,1.01,0.233 (inactive),0.644,1.35,0.374,0.819,0.0781,-0.124
C=CC[C@H](OC(=O)Nc1ccc(SC)cc1)c1ccc(O)c(F)c1,0.983,-0.172,0.277,-0.354 (inactive),-0.918,-0.786,-0.392,-0.88,-1.17,0.536
COc1ccc(C(=O)Nc2ccc(CN3C(=O)[C@]4(O[C@H](CC(=O)N(CCO)Cc5ccccc5)[C@@H]([Si](C)(C)c5ccc(OC)cc5)[C@@H]4C)c4ccccc43)cc2)cc1,1.11,-0.0522,-0.338,-1.88 (inactive),1.34,0.956,0.918,1.34,1.1,0.842
C=C[C@H](C)[C@@H](OC(=O)Nc1ccc(SC)cc1)c1ccc(OCCO)cc1,1.11,-0.189,0.529,-1.36 (inactive),1.02,0.321,-0.359,0.379,-0.395,0.246
C[N+](C)(C)CCCC[C@@H]1NC(=O)[C@H]2C[C@@H](C(=O)NCCCCCN)[C@@H](c3ccc(O)cc3)N2C1=O,0.977,0.876,0.863,0.127 (inactive),1.53,1.34,0.243,0.58,0.89,0.617
COc1cc2c(cc1OC)CN(C(=O)[C@@H]1[C@H]3C(=O)O[C@H](c4ccccc4)[C@H](c4ccccc4)N3[C@H](c3ccc(O)cc3)[C@@]13C(=O)Nc1ccc(C#CC4=CCCCC4)cc13)CC2,1.39,0.716,0.586,-0.101 (inactive),0.975,1.28,0.452,1.03,0.453,0.475
CCCCN1CC=CC23O[C@@H]4C=CCCOC(=O)C4[C@H]2C(=O)N(CCO)[C@@H]3C1=O (stereo not given in full),-1.33,-0.364,0.297,0.244 (inactive),0.107,-0.248,-1.19,-0.838,-0.587,0.0542
C=CCOC(=O)[C@H]1[C@@H]2C(=O)O[C@@H](c3ccccc3)[C@@H](c3ccccc3)N2[C@@H](c2ccc(OCCOC(=O)[C@@H]3C[C@@H]4C(=O)N[C@@H](Cc5ccccc5)C(=O)N4[C@@H]3c3ccc(O)cc3)cc2)[C@]12C(=O)Nc1ccc(I)cc12,1.5,-0.188,-0.381,-0.461 (inactive),1.31,0.606,0.654,1.24,0.825,0.684
COC(=O)[C@@]1(Cc2ccc(F)cc2)[C@H]2c3cc(C(=O)N4CCCC4)n(CCc4c[nH]c5cc(F)ccc45)c3C[C@H]2CN1C(=O)c1ccccc1,1.05,0.593,0.852,-0.685 (inactive),1.14,1.32,0.146,1.25,0.736,1.09
COCCOC(=O)N1C(=O)[C@@]2(c3cc(C#CC4=CCCCC4)ccc31)[C@H](C(=O)N1CCCCCCC1)[C@H]1C(=O)O[C@H](c3ccccc3)[C@H](c3ccccc3)N1[C@@H]2c1ccccc1OCCO,1.33,0.854,1.14,-1.09 (inactive),0.536,1.3,0.846,1.44,0.865,1.75
CCCCC(=C=CC[C@@H](O)c1ccccc1OCCO)C[C@@H](O)c1ccccn1,1.55,-0.124,-0.167,-0.0777 (inactive),0.473,-0.644,0.125,0.143,0.141,0.624
COCCOC(=O)N1C(=O)[C@@]2(c3cc(C#CCNC(N)=O)ccc31)[C@H](C(N)=O)[C@H]1C(=O)O[C@H](c3ccccc3)[C@H](c3ccccc3)N1[C@@H]2c1ccc(O)cc1,0.92,0.554,0.614,0.359 (inactive),0.149,-0.575,-0.278,-0.239,0.0656,0.676
[N-]=[N+]=NCc1ccccc1C[C@@]1(C(N)=O)N=C(c2ccc(OCCCO)cc2)O[C@@H]1c1ccccc1N=[N+]=[N-],1.51,0.747,1.13,-0.397 (inactive),0.839,1.19,-0.547,-0.239,-0.38,-0.217
CC1CC/C=C\[C@H]2OC34C=CCN(C(C)C)C(=O)[C@H]3N(C(C)CO)C(=O)[C@@H]4C2C(=O)O1 (stereo not given in full),0.048,-0.27,-0.335,-0.789 (inactive),-0.171,-0.297,-0.467,0.0275,0.165,0.727
O=C1O[C@@H](c2ccccc2)[C@@H](c2ccccc2)N2[C@@H](c3ccc(OCCO)cc3)[C@]3(C(=O)Nc4ccc(C#CC5=CCCCC5)cc43)[C@@H](C(=O)Nc3nc4ccccc4s3)[C@H]12,1.63,-0.127,-1.13,-0.61 (inactive),1.01,0.489,0.554,0.0685,-0.188,-0.289

SMILES,composite z-score [1],composite z-score [2],composite z-score [3],z-score [4],composite z-score [5],composite z-score [6],composite z-score [7],composite z-score [8],composite z-score [9],composite z-score [10]
[N-]=[N+]=Nc1ccccc1C[C@@]1(C(=O)NCC(O)CO)N=C(c2ccc(OCCCO)cc2)O[C@@H]1c1ccccc1N=[N+]=[N-] (stereo not given in full),1.05,0.106,1.09,8.25 (active),0.233,0.446,-0.283,0.855,-0.67,1.33
C=C(CCCC)/C(=C/C[C@@H](OC(C)=O)c1cccc(OCCO)c1)c1cc(C(=O)OC)ccc1OC,1.31,-0.113,0.0282,-0.509 (inactive),-0.004,-0.657,-0.347,0.212,-0.08,0.863
O=C(N1CCOCC1)[C@]1(CCS(=O)(=O)c2ccccc2)N=C(c2ccc(OCCCO)cc2)O[C@@H]1c1ccccc1,1.5,1.18,1.37,-1.04 (inactive),0.59,0.7,-0.113,0.488,-0.753,0.599
CCCCCN1CC=CC23O[C@@H]4/C=C\CCCOC(=O)C4[C@H]2C(=O)N(CCO)[C@@H]3C1=O (stereo not given in full),1.14,-0.132,0.107,-1.83 (inactive),-0.412,0.45,-0.356,-0.338,-0.0986,1.14
COC(=O)C1(CC(C)C)C=C2C(=C(C)C(=O)C2C)CN1 (stereo not given),-0.211,1.34,1.14,1.68 (inactive),0.069,-0.279,-0.155,0.641,-0.15,1.43
CN(C)CCCCCCNC(=O)[C@@H]1C[C@@H]2C(=O)N[C@@H](CCCC[N+](C)(C)C)C(=O)N2[C@@H]1c1cccc(OCCO)c1,0.512,0.116,0.474,-1.52 (inactive),-1.11,0.218,-0.962,-0.714,-0.377,-0.246
C=C(C(=O)CC[C@@H](OC(=O)c1ccccc1-c1ccccc1C(=O)O)c1cccc(OCCO)c1)C(C)C,0.679,-0.318,-0.393,0.436 (inactive),1.56,0.133,-0.143,0.441,0.907,1.06
C=CCNC(=O)[C@H]1[C@@H]2C(=O)O[C@@H](c3ccccc3)[C@@H](c3ccccc3)N2[C@@H](c2ccc(OCCO)cc2)[C@]12C(=O)Nc1ccc(C#Cc3ccc(OC)cc3)cc12,1.34,0.626,0.632,-0.258 (inactive),1.23,1.33,0.486,1.17,0.736,-0.274
O=C1OCC=C[C@H]2OC34C=CCN(Cn5nnc6ccccc65)C(=O)[C@H]3N(CCO)C(=O)[C@@H]4[C@@H]12 (stereo not given in full),0.101,-0.0279,0.329,1.15 (inactive),-1.33,-1.02,-1.09,-1.35,-1.71,-0.0812
COCCOC(=O)N1C(=O)[C@@]2(c3cc(C#CCCO)ccc31)[C@H](C(=O)N1CCN(c3ncccn3)CC1)[C@H]1C(=O)O[C@H](c3ccccc3)[C@H](c3ccccc3)N1[C@@H]2c1ccc(OCCO)cc1,1.24,-0.019,0.349,-1.1 (inactive),1.22,0.823,0.592,1.38,0.514,0.356
C=C(C(=O)CC[C@H](OC(=O)c1ccccc1-c1ccccc1C(=O)O)c1ccc(OCCO)cc1)C(C)C,1.26,0.157,0.0371,-0.47 (inactive),1.04,0.114,-0.242,0.0428,0.339,0.548
CC1C2C(CCCO)=CC(C3C(=O)N(C(N)=O)C(=O)C23)N1Cc1cccc(OC(F)(F)F)c1 (stereo not given),0.174,-0.0132,-0.311,-0.586 (inactive),0.646,0.719,0.177,0.101,-0.26,-0.055
O=C1N(Cc2ccccc2)c2ccccc2C[C@@]12N=C(c1ccc(OCCCO)cc1)O[C@H]2c1ccccc1,-0.0351,0.184,0.923,-0.521 (inactive),0.457,0.977,0.282,0.319,-0.648,0.295
CCCCN1CC=CC23O[C@@H]4/C=C\CCC(C)OC(=O)C4[C@H]2C(=O)N(CCO)[C@@H]3C1=O (stereo not given in full),1.38,-0.218,0.64,0.267 (inactive),-1.17,-0.415,-0.652,-0.0882,-0.231,1.19
CC(C)c1ccc(NN2C(C(O)C(C)c3ccccc3)C=CC3C(=O)N(c4ccccc4)C(=O)C32)cc1 (stereo not given),1.28,1.41,1.03,1.77 (inactive),1.09,1.28,0.308,0.838,0.18,-0.804
CC(C)c1ccc(NN2C(C(O)C3CCCCC3)C=CC3C(=O)N(c4ccccc4)C(=O)C32)cc1 (stereo not given),1.4,0.929,1.11,0.194 (inactive),0.802,1.24,0.478,1.11,0.794,0.874
